# Calls of active or inactive are those of the source. Rule for the calls: active = hit-call score of the fitted dose curve at least 0.9, where 1 is the maximum; inactive = score below 0.9.
# Test: ATG_TAL_CIS: Attagene CIS-FACTORIAL HepG2 Assay for human TAL Basal Promoter (AID 2282966);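 note: background control endpoint measuring basal TAL promoter reporter mRNA not a specific factor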
# Conditions: HepG2 Attagene cis-factorial TAL promoter reporter; actives raise or lower the signal
# Procedure, shortened: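 Readout: reporter mRNA, fluorescence by CE. System: HepG2, transient multi-reporter transfection, endogenous TF activity. Exposure: 24 h. Analysis: bidirectional, DMSO-normalized; background control.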
SMILES,outcome,AC50
NC(=O)NN=Cc1ccc([N+](=O)[O-])o1,inactive,
CCCC(CCC)C(=O)O,inactive,
Cc1ccc(S(=O)(=O)NC(=O)NN2CCCCCC2)cc1,inactive,
CCc1ccc(O)c(C(C)(C)C)c1,inactive,
CCCCCCCCCCCCCCO,,100 µM (active)
OCCNCCO,inactive,
Nc1ccn([C@@H]2O[C@H](CO)[C@@H](O)[C@@H]2O)c(=O)n1,inactive,
COCc1nnc(-c2ccc[n+]([O-])c2)n1-c1c(Cl)c(Cl)cc2[nH]c(=O)c(=O)[nH]c12,inactive,
CCCCCOC(C)=O,inactive,
NNC(=O)c1ccncc1,inactive,
CCCOc1ccc(S(=O)(=O)N2CCN(CC)CC2)cc1-c1nc2c(CC)n(Cc3ccccn3)nc2c(=O)[nH]1,inactive,
OC(Cn1cncn1)(Cn1cncn1)c1ccc(F)cc1F,inactive,
c1ccc2cc3ccccc3cc2c1,inactive,
CCCCCCOC(=O)CC(CC(=O)OCCCCCC)(OC(=O)CCC)C(=O)OCCCCCC,inactive,
OCc1ccccc1,inactive,
Cc1nc(-c2ccccn2)ncc1C(=O)Nn1cc(C)c2cc(F)ccc21,inactive,
Cc1nccn1-c1ccc(Sc2cccc(C3(C(N)=O)CCOCC3)c2)cc1,,6.43 µM (active)
COS(C)(=O)=O,inactive,
O=C(NO)C1(NS(=O)(=O)c2ccc(Oc3ccc(F)cc3)cc2)CCOCC1,inactive,
C[C@]12C=CC(=O)C=C1CC[C@H]1[C@@H]3C[C@@H](O)[C@](O)(C(=O)CO)[C@@]3(C)C[C@H](O)[C@@]12F,inactive,
CCCCCCCC/C=C\CCCCCCCC(=O)OC[C@@H](O)[C@H]1OC[C@H](O)[C@H]1O,inactive,
O=C1CN(N=Cc2ccc([N+](=O)[O-])o2)C(=O)N1,inactive,
C=CCc1cc(S(=O)(=O)c2ccc(O)c(CC=C)c2)ccc1O,inactive,
CCOc1ccc2[nH]cc(C(=O)NCc3ccccc3)c(=O)c2n1,inactive,
CCCCCCCCN(C)C,inactive,
CC(C)CC(C)O (centres undefined),inactive,
CCCCCCCCCCCCCCCCOS(=O)(=O)O,inactive,
CCCCCCCCCC,inactive,

# Test: ATG_TGFb_CIS: Attagene CIS-FACTORIAL HepG2 Assay for human Transforming Growth Factor (TGF) (AID 2282967)
# Conditions: HepG2 Attagene CIS TGFb reporter, mRNA transcription; actives raise or lower the signal
# Procedure, shortened: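 Liver HepG2 line, cis-factorial reporter panel, 24 h dosing. Quantitation: RT-PCR products labeled with 6-FAM, cut with HpaI, resolved by capillary electrophoresis; DMSO-referenced bidirectional analysis.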
SMILES,outcome,AC50
NC(=O)NN=Cc1ccc([N+](=O)[O-])o1,inactive,
CCCC(CCC)C(=O)O,inactive,
Cc1ccc(S(=O)(=O)NC(=O)NN2CCCCCC2)cc1,inactive,
CCc1ccc(O)c(C(C)(C)C)c1,inactive,
CCCCCCCCCCCCCCO,inactive,
OCCNCCO,inactive,
Nc1ccn([C@@H]2O[C@H](CO)[C@@H](O)[C@@H]2O)c(=O)n1,inactive,
COCc1nnc(-c2ccc[n+]([O-])c2)n1-c1c(Cl)c(Cl)cc2[nH]c(=O)c(=O)[nH]c12,inactive,
CCCCCOC(C)=O,inactive,
NNC(=O)c1ccncc1,inactive,
CCCOc1ccc(S(=O)(=O)N2CCN(CC)CC2)cc1-c1nc2c(CC)n(Cc3ccccn3)nc2c(=O)[nH]1,inactive,
OC(Cn1cncn1)(Cn1cncn1)c1ccc(F)cc1F,inactive,
c1ccc2cc3ccccc3cc2c1,inactive,
CCCCCCOC(=O)CC(CC(=O)OCCCCCC)(OC(=O)CCC)C(=O)OCCCCCC,inactive,
OCc1ccccc1,inactive,
Cc1nc(-c2ccccn2)ncc1C(=O)Nn1cc(C)c2cc(F)ccc21,inactive,
Cc1nccn1-c1ccc(Sc2cccc(C3(C(N)=O)CCOCC3)c2)cc1,inactive,
COS(C)(=O)=O,inactive,
O=C(NO)C1(NS(=O)(=O)c2ccc(Oc3ccc(F)cc3)cc2)CCOCC1,inactive,
C[C@]12C=CC(=O)C=C1CC[C@H]1[C@@H]3C[C@@H](O)[C@](O)(C(=O)CO)[C@@]3(C)C[C@H](O)[C@@]12F,inactive,
CCCCCCCC/C=C\CCCCCCCC(=O)OC[C@@H](O)[C@H]1OC[C@H](O)[C@H]1O,inactive,
O=C1CN(N=Cc2ccc([N+](=O)[O-])o2)C(=O)N1,inactive,
C=CCc1cc(S(=O)(=O)c2ccc(O)c(CC=C)c2)ccc1O,inactive,
CCOc1ccc2[nH]cc(C(=O)NCc3ccccc3)c(=O)c2n1,inactive,
CCCCCCCCN(C)C,inactive,
CC(C)CC(C)O (centres undefined),inactive,
CCCCCCCCCCCCCCCCOS(=O)(=O)O,,11.5 µM (active)
CCCCCCCCCC,inactive,

# Test: ATG_VDRE_CIS: Attagene CIS-FACTORIAL HepG2 Assay for human Vitamin D Receptor Element (VDRE) (AID 2282968)
# Conditions: HepG2 VDRE cis-reporter transcription, actives raise or lower the signal
# Procedure, shortened: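 RT-PCR/CE readout of reporter mRNA; HepG2, transient transfection, 24 h dosing; DMSO baseline; bidirectional analysis.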
SMILES,outcome,AC50
NC(=O)NN=Cc1ccc([N+](=O)[O-])o1,inactive,
CCCC(CCC)C(=O)O,inactive,
Cc1ccc(S(=O)(=O)NC(=O)NN2CCCCCC2)cc1,inactive,
CCc1ccc(O)c(C(C)(C)C)c1,,43 µM (active)
CCCCCCCCCCCCCCO,inactive,
OCCNCCO,inactive,
Nc1ccn([C@@H]2O[C@H](CO)[C@@H](O)[C@@H]2O)c(=O)n1,inactive,
COCc1nnc(-c2ccc[n+]([O-])c2)n1-c1c(Cl)c(Cl)cc2[nH]c(=O)c(=O)[nH]c12,inactive,
CCCCCOC(C)=O,inactive,
NNC(=O)c1ccncc1,inactive,
CCCOc1ccc(S(=O)(=O)N2CCN(CC)CC2)cc1-c1nc2c(CC)n(Cc3ccccn3)nc2c(=O)[nH]1,,2.51 µM (active)
OC(Cn1cncn1)(Cn1cncn1)c1ccc(F)cc1F,inactive,
c1ccc2cc3ccccc3cc2c1,inactive,
CCCCCCOC(=O)CC(CC(=O)OCCCCCC)(OC(=O)CCC)C(=O)OCCCCCC,inactive,
OCc1ccccc1,inactive,
Cc1nc(-c2ccccn2)ncc1C(=O)Nn1cc(C)c2cc(F)ccc21,inactive,
Cc1nccn1-c1ccc(Sc2cccc(C3(C(N)=O)CCOCC3)c2)cc1,,4.16 µM (active)
COS(C)(=O)=O,inactive,
O=C(NO)C1(NS(=O)(=O)c2ccc(Oc3ccc(F)cc3)cc2)CCOCC1,inactive,
C[C@]12C=CC(=O)C=C1CC[C@H]1[C@@H]3C[C@@H](O)[C@](O)(C(=O)CO)[C@@]3(C)C[C@H](O)[C@@]12F,inactive,
CCCCCCCC/C=C\CCCCCCCC(=O)OC[C@@H](O)[C@H]1OC[C@H](O)[C@H]1O,inactive,
O=C1CN(N=Cc2ccc([N+](=O)[O-])o2)C(=O)N1,inactive,
C=CCc1cc(S(=O)(=O)c2ccc(O)c(CC=C)c2)ccc1O,,9.12 µM (active)
CCOc1ccc2[nH]cc(C(=O)NCc3ccccc3)c(=O)c2n1,,27.6 µM (active)
CCCCCCCCN(C)C,,0.00907 µM (active)
CC(C)CC(C)O (centres undefined),inactive,
CCCCCCCCCCCCCCCCOS(=O)(=O)O,inactive,
CCCCCCCCCC,inactive,
